The panel holds about 79,000 compounds, 15% with a hit somewhere; the sample as a whole holds those more often. A number with no mark means an inactive call. Activity calls are given as the source filed them. Rule as the data show it: active = growth inhibition above about 70%; inactive = the rest.
Key:
[1] = NCI Yeast Anticancer Drug Screen. Data for the rad50 strain (AID 155);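 also: 0% = growth of vehicle-only cultures of the same strain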; settings: S. cerevisiae rad50 strain growth inhibition; at 50.0 µM; hits give high values
How it was run: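 DNA repair mutant yeast, compound exposure, growth read-out; inhibition is taken relative to vehicle.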

[2] = NCI Yeast Anticancer Drug Screen. Data for the mec2-1 strain (AID 157); settings: S. cerevisiae mec2-1 strain, at 50.0 µM, hits give high values
How it was run: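 Vehicle-treated cultures served as reference for growth inhibition of compound-exposed mec2-1 yeast.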

[3] = NCI Yeast Anticancer Drug Screen. Data for the sgs1 mgt1 strain (AID 161);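 also: 0% = growth of cultures given vehicle only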; settings: S. cerevisiae sgs1 mgt1 strain, at 50.0 µM, hits give high values
How it was run: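 Read-out: growth inhibition vs vehicle controls. Cells: mutant yeast strain deficient in DNA damage repair.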

[4] = NCI Yeast Anticancer Drug Screen. Data for the cln2 rad14 strain (AID 165);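 also: 0% = growth equal to vehicle treated cultures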; settings: S. cerevisiae cln2 rad14 strain, at 50.0 µM, hits give high values
How it was run: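 Each compound was tested on cln2 rad14 yeast. Inhibition of growth was calculated against vehicle-exposed controls.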

[5] = NCI Yeast Anticancer Drug Screen. Data for the bub3 strain (AID 167); settings: S. cerevisiae bub3 mutant strain, at 50.0 µM, hits give high values
How it was run: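 In this screen, a yeast mutant lacking normal mitotic checkpoint function is challenged with compound. Relative growth versus vehicle gives the inhibition value.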

[6] = NCI Yeast Anticancer Drug Screen. Data for the mlh1 rad18 strain (AID 175); settings: S. cerevisiae mlh1 rad18 strain growth inhibition; at 50.0 µM; hits give high values
How it was run: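 Vehicle-treated cultures served as the reference for growth inhibition in a yeast strain carrying DNA damage repair alterations exposed to each compound.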

C/C(=N\NS(=O)(=O)c1ccccc1)c1ccccc1
growth inhibition [1]: 5.95% | growth inhibition [2]: 3.4% | growth inhibition [3]: 3.5% | growth inhibition [4]: 28.6% | growth inhibition [5]: 1.1% | growth inhibition [6]: 20.5%

CC(=O)OCC(C)(C(N)=O)c1ccccc1 (stereo not given)
growth inhibition [1]: -36.9% | growth inhibition [2]: -9.15% | growth inhibition [3]: -5.5% | growth inhibition [4]: -32% | growth inhibition [5]: -5.9% | growth inhibition [6]: 1.85%

CCc1c(Sc2ccccn2)n(COCc2ccccc2)c(=O)[nH]c1=O
growth inhibition [1]: -14.5% | growth inhibition [2]: -4.4% | growth inhibition [3]: -24.9% | growth inhibition [4]: -16.4% | growth inhibition [5]: -17.8% | growth inhibition [6]: -16.1%

CCCCNc1nc2ccccc2c2c1ncn2CC(C)C
growth inhibition [1]: -7.4% | growth inhibition [2]: 34.5% | growth inhibition [3]: 14.1% | growth inhibition [4]: 23.5% | growth inhibition [5]: 46.5% | growth inhibition [6]: 30.3%

O=c1[nH]c2nc3ccccc3c(=O)n2/c1=C/c1ccc(Cl)cc1
growth inhibition [1]: -1.6% | growth inhibition [2]: 18.2% | growth inhibition [3]: 43.4% | growth inhibition [4]: 29.6% | growth inhibition [5]: 14.1% | growth inhibition [6]: -17.2%

[O-]c1n[n+](Cc2ccc(Br)cc2)no1
growth inhibition [1]: 6.95% | growth inhibition [2]: 15.2% | growth inhibition [3]: -4% | growth inhibition [4]: 1.2% | growth inhibition [5]: 18.4% | growth inhibition [6]: 28.3%

O=S(=O)(Cc1cccs1)c1ncc(Br)cn1
growth inhibition [1]: 9.25% | growth inhibition [2]: 10.1% | growth inhibition [3]: 7.9% | growth inhibition [4]: 7.5% | growth inhibition [5]: 11.8% | growth inhibition [6]: 7.8%

Cc1oc(C)c2c(N=Nc3ccc([N+](=O)[O-])cc3[N+](=O)[O-])c3ccccc3c(O)c12
growth inhibition [1]: 25% | growth inhibition [2]: 25.1% | growth inhibition [3]: 11.4% | growth inhibition [4]: -27.6% | growth inhibition [5]: 37.5% | growth inhibition [6]: 49.6%

Cc1cc2nc(/N=C/c3nc(O)c(C)[nH]3)[nH]c2cc1C
growth inhibition [1]: 33.2% | growth inhibition [2]: 22.4% | growth inhibition [3]: 59% | growth inhibition [4]: 20.4% | growth inhibition [5]: 14.1% | growth inhibition [6]: 56%

CCOC(=O)c1cn(CC)c2c(ccc3cnccc32)c1=O
growth inhibition [1]: -3.55% | growth inhibition [2]: -18.4% | growth inhibition [3]: -18.4% | growth inhibition [4]: 29.6% | growth inhibition [5]: -11% | growth inhibition [6]: 10.2%

CN(C)C(=Nc1ccccc1)N(C)N
growth inhibition [1]: -1.2% | growth inhibition [2]: 5.7% | growth inhibition [3]: -12.9% | growth inhibition [4]: 0.75% | growth inhibition [5]: 1.9% | growth inhibition [6]: 0.95%

CC1CCN(C(=O)c2cc(Nc3ccnc4cc(Cl)ccc34)ccc2O)CC1
growth inhibition [1]: -2.05% | growth inhibition [2]: -3.4% | growth inhibition [3]: -6.65% | growth inhibition [4]: -4.35% | growth inhibition [5]: -3.9% | growth inhibition [6]: 7.6%

CCc1ccccc1NC(=O)/C=N/O
growth inhibition [1]: -27.9% | growth inhibition [2]: -24.1% | growth inhibition [3]: -17.6% | growth inhibition [4]: -7.3% | growth inhibition [5]: -22.6% | growth inhibition [6]: -11.2%

O=C1C(N=Nc2ccc([N+](=O)[O-])cc2)Sc2nc3ccccc3n21 (stereo not given)
growth inhibition [1]: 25.8% | growth inhibition [2]: -39.9% | growth inhibition [3]: 7.6% | growth inhibition [4]: -14.5% | growth inhibition [5]: -2.2% | growth inhibition [6]: 12.2%

CC(CNC(N)=O)NC(N)=O (stereo not given)
growth inhibition [1]: -23.8% | growth inhibition [2]: -15.8% | growth inhibition [3]: -32.4% | growth inhibition [4]: 11.4% | growth inhibition [5]: -19.6% | growth inhibition [6]: -24.4%

Nc1nc(-c2ccc([N+](=O)[O-])cc2)cc(-c2cc(-c3ccc([N+](=O)[O-])cc3)nc(N)n2)n1
growth inhibition [1]: 5.05% | growth inhibition [2]: 6.7% | growth inhibition [3]: -9.8% | growth inhibition [4]: 14.7% | growth inhibition [5]: -17.4% | growth inhibition [6]: 6.6%

C=CC(=O)OCc1ccc(OC)cc1
growth inhibition [1]: 30.1% | growth inhibition [2]: 32.2% | growth inhibition [3]: 28.9% | growth inhibition [4]: 14.2% | growth inhibition [5]: 5.95% | growth inhibition [6]: 29.5%

Cc1cc(=O)c2cccc(-c3ccccc3)c2[nH]1
growth inhibition [1]: 19.5% | growth inhibition [2]: 1.25% | growth inhibition [3]: 1.15% | growth inhibition [4]: -30.9% | growth inhibition [5]: -12.9% | growth inhibition [6]: 22.2%

CC12CCC3=C(CCc4cc(O)ccc43)C1CCC2=O (stereo not given)
growth inhibition [1]: -4.8% | growth inhibition [2]: 9.75% | growth inhibition [3]: 5.8% | growth inhibition [4]: -34.5% | growth inhibition [5]: -7.95% | growth inhibition [6]: 4.4%

NC(=O)N1N=C2c3ccccc3SC[C@H]2[C@@H]1c1ccccc1
growth inhibition [1]: 29.5% | growth inhibition [2]: -23.2% | growth inhibition [3]: -26.8% | growth inhibition [4]: 2.55% | growth inhibition [5]: -20.9% | growth inhibition [6]: 21.6%

O=S(=O)(NOCCCCONS(=O)(=O)c1ccccc1)c1ccccc1
growth inhibition [1]: 27.6% | growth inhibition [2]: 17.6% | growth inhibition [3]: 11.2% | growth inhibition [4]: 92.1% (active) | growth inhibition [5]: 26.3% | growth inhibition [6]: -6.15%

NC(CSS(=O)(=O)c1ccccc1)C(=O)O (stereo not given)
growth inhibition [1]: 4% | growth inhibition [2]: -37.5% | growth inhibition [3]: -0.75% | growth inhibition [4]: 0.5% | growth inhibition [5]: -10.6% | growth inhibition [6]: 0.3%

COC(=O)C1=C(C(=O)OC)C2(C(=O)OC)OC1(OC)C(C1(C(=O)OC)C(C(=O)OC)=C1C(=O)OC)=C2C(=O)OC (stereo not given)
growth inhibition [1]: 16% | growth inhibition [2]: 14.2% | growth inhibition [3]: 8.9% | growth inhibition [4]: 16.1% | growth inhibition [5]: 1.25% | growth inhibition [6]: 9.7%

NS(=O)(=O)c1ccc(NC(=S)/N=C\c2c(O)[nH]c(=O)[nH]c2=O)cc1
growth inhibition [1]: -13% | growth inhibition [2]: -16.3% | growth inhibition [3]: -18.3% | growth inhibition [4]: 15.7% | growth inhibition [5]: -12.6% | growth inhibition [6]: -11%

CCOc1c(N=Nc2cccc(Cl)c2)c(-c2ccccc2)nn1C(N)=S
growth inhibition [1]: -3.4% | growth inhibition [2]: -10.3% | growth inhibition [3]: -24.2% | growth inhibition [4]: 2.15% | growth inhibition [5]: 35.5% | growth inhibition [6]: 20.8%

O=S1(=O)Cc2ccccc2O1
growth inhibition [1]: 4.25% | growth inhibition [2]: 5.2% | growth inhibition [3]: 28.6% | growth inhibition [4]: -3.2% | growth inhibition [5]: -19% | growth inhibition [6]: 33%

S=c1o[nH]c(-c2ccccc2)c1C=Nc1ccccc1
growth inhibition [1]: -5.45% | growth inhibition [2]: 17.5% | growth inhibition [3]: 13.9% | growth inhibition [4]: 26.6% | growth inhibition [5]: 5.35% | growth inhibition [6]: 6.15%

Cc1cc2n(n1)C(=O)CC(=O)C2
growth inhibition [1]: 8.4% | growth inhibition [2]: 1% | growth inhibition [3]: 2.25% | growth inhibition [4]: -24.4% | growth inhibition [5]: -1.2% | growth inhibition [6]: -3.7%

C#CC(C)(O)CCCCCC (stereo not given)
growth inhibition [1]: 3.7% | growth inhibition [2]: 16.4% | growth inhibition [3]: 12% | growth inhibition [4]: -4.05% | growth inhibition [5]: 35% | growth inhibition [6]: -7.1%

CCOc1cc[n+](C)c2ccc(C)cc12
growth inhibition [1]: 13.6% | growth inhibition [2]: 12.8% | growth inhibition [3]: 11.3% | growth inhibition [4]: 16.3% | growth inhibition [5]: 21.5% | growth inhibition [6]: 26.7%

COC(=O)C(=O)OC
growth inhibition [1]: 27.1% | growth inhibition [2]: -10% | growth inhibition [3]: -11.3% | growth inhibition [4]: -39% | growth inhibition [5]: 1.15% | growth inhibition [6]: -3.35%

Cc1ccsc1/C=N/Nc1cc(C)c2ccccc2n1
growth inhibition [1]: 41.4% | growth inhibition [2]: -6.25% | growth inhibition [3]: 40% | growth inhibition [4]: 35.8% | growth inhibition [5]: 26.6% | growth inhibition [6]: 16.2%

CCCCCCCCCCCCCCCC(C)O (stereo not given)
growth inhibition [1]: -45.8% | growth inhibition [2]: -35.8% | growth inhibition [3]: -20.1% | growth inhibition [4]: -35.6% | growth inhibition [5]: -43.5% | growth inhibition [6]: -34.8%

N=C(N)c1ccc(OCCOc2cccc(N)c2)cc1
growth inhibition [1]: 3.35% | growth inhibition [2]: -15.8% | growth inhibition [3]: 11.2% | growth inhibition [4]: -39% | growth inhibition [5]: -5% | growth inhibition [6]: 13.5%

CCN(CC)CC(C)(C)C(=O)/C=C/c1ccc(OC)cc1
growth inhibition [1]: -3.7% | growth inhibition [2]: -8.2% | growth inhibition [3]: 7.35% | growth inhibition [4]: -5.5% | growth inhibition [5]: 0.05% | growth inhibition [6]: -7.3%

Cc1ccc2ccccc2c1Br
growth inhibition [1]: -4.55% | growth inhibition [2]: -0.85% | growth inhibition [3]: 1.6% | growth inhibition [4]: -14.8% | growth inhibition [5]: -3.2% | growth inhibition [6]: -8.55%

CC(=O)NC(c1ccc(F)cc1)(c1ccc(F)cc1)C(F)(F)F
growth inhibition [1]: 40.4% | growth inhibition [2]: 11.1% | growth inhibition [3]: 42.2% | growth inhibition [4]: 35.6% | growth inhibition [5]: 43% | growth inhibition [6]: 40.9%

CCCC(C)C1(CCC)C(=O)N=C(N)N=C1N (stereo not given)
growth inhibition [1]: 3.8% | growth inhibition [2]: 7.75% | growth inhibition [3]: -3.9% | growth inhibition [4]: 12.4% | growth inhibition [5]: -2.8% | growth inhibition [6]: -10.5%

COc1cc(OC)c(NC(=O)CC2SC(N)=NC2=O)cc1Cl (stereo not given)
growth inhibition [1]: 9.75% | growth inhibition [2]: 6.85% | growth inhibition [3]: 20.2% | growth inhibition [4]: 11% | growth inhibition [5]: 25.4% | growth inhibition [6]: 20.6%

CC(C)(C)CC(C(=O)O)[Si](C)(C)C (stereo not given)
growth inhibition [1]: -4.55% | growth inhibition [2]: 7.1% | growth inhibition [3]: -1.65% | growth inhibition [4]: -1.25% | growth inhibition [5]: 2.9% | growth inhibition [6]: -9.7%
